Reference: PubChem BioAssay AID1159580 (chemical genetic matrix, 2015)
Out of some 5,500 compounds screened, about 2,000 (36%) were called active. Inconclusive results (about 18%) are left out. Rule as the data show it: active = normalized growth mostly below about 0.91 (no sharp cut-off); inconclusive = no clear call, values can overlap the other calls; inactive = mostly above about 0.92. This is one part of the list.

Test: chemical genetic growth profiling, strain panel (AID 1159580);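 also: tested at 20 µM; growth read once vehicle control cultures reached saturation at 30 °C; 1 = growth at the plate median or of vehicle wells; lower values mean less growth of the strain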
Settings: growth OD

Measured: normalized growth

OCC(O)C(O)C(O)C(O)C(O)CO (configuration not stated)
inactive: S. cerevisiae deletion strains, locus YKL009W, strain mrt4, active compounds read low 1.05 | S. cerevisiae deletion strains, locus YKL068W, active compounds read low 0.98 | S. cerevisiae deletion strains, locus YKL085W, strain MDH1 (second series), active compounds read low 1 | S. cerevisiae deletion strains, locus YKL085W, strain MDH1, active compounds read low 1 | S. cerevisiae deletion strains, locus YKL160W, strain elf1, active compounds read low 1.01 | S. cerevisiae deletion strains, locus YKL190W, strain CNB1, active compounds read low 1.02 | S. cerevisiae deletion strains, locus YKR001C, strain vps1, active compounds read low 1.01 | S. cerevisiae deletion strains, locus YKR026C, strain gcn3, active compounds read low 1.01 | S. cerevisiae deletion strains, locus YKR091W, strain srl3, active compounds read low 0.997 | S. cerevisiae deletion strains, locus YLL001W, strain dnm1, active compounds read low 0.995 | S. cerevisiae deletion strains, locus YLL026W, active compounds read low 0.999 | S. cerevisiae deletion strains, locus YLL041C, strain sdh2, active compounds read low 0.998 | S. cerevisiae deletion strains, locus YLR027C, strain aat2, active compounds read low 0.997 | S. cerevisiae deletion strains, locus YLR039C, strain RIC1, active compounds read low 1.14 | S. cerevisiae deletion strains, locus YLR058C, strain SHM2, active compounds read low 1 | S. cerevisiae deletion strains, locus YLR102C, strain apc9, active compounds read low 0.987 | S. cerevisiae deletion strains, locus YLR113W, strain HOG1, active compounds read low 0.965 | S. cerevisiae deletion strains, locus YLR221C, strain rsa3, active compounds read low 1.01 | S. cerevisiae deletion strains, locus YLR258W, strain gsy2, active compounds read low 1 | S. cerevisiae deletion strains, locus YLR262C, strain YPT6 (second series), active compounds read low 1 | S. cerevisiae deletion strains, locus YLR268W, strain sec22, active compounds read low 0.998 | S. cerevisiae deletion strains, locus YLR320W, strain mms22, active compounds read low 0.985 | S. cerevisiae deletion strains, locus YLR330W, strain CHS5, active compounds read low 0.992 | S. cerevisiae deletion strains, locus YLR342W, strain FKS1 (second series), active compounds read low 0.998 | S. cerevisiae deletion strains, locus YLR342W, strain FKS1, active compounds read low 0.993 | S. cerevisiae deletion strains, locus YLR357W, strain rsc2, active compounds read low 0.974 | S. cerevisiae deletion strains, locus YLR370C, strain arc18, active compounds read low 0.999 | S. cerevisiae deletion strains, locus YLR371W, strain rom2, active compounds read low 1.03 | S. cerevisiae deletion strains, locus YLR384C, strain iki3, active compounds read low 0.995 | S. cerevisiae deletion strains, locus YLR418C, strain cdc73, active compounds read low 1 | S. cerevisiae deletion strains, locus YML016C, strain PPZ1, active compounds read low 0.988 | S. cerevisiae deletion strains, locus YML032C, strain rad52, active compounds read low 0.987 | S. cerevisiae deletion strains, locus YML120C, strain ndi1, active compounds read low 0.988 | S. cerevisiae deletion strains, locus YML124C, strain tub3, active compounds read low 0.988 | S. cerevisiae deletion strains, locus YMR058W, strain fet3, active compounds read low 0.997 | S. cerevisiae deletion strains, locus YMR078C, strain ctf18, active compounds read low 0.989 | S. cerevisiae deletion strains, locus YMR125W, strain sto1, active compounds read low 0.973 | S. cerevisiae deletion strains, locus YMR129W, active compounds read low 0.99 | S. cerevisiae deletion strains, locus YMR205C, strain PFK2, active compounds read low 1 | S. cerevisiae deletion strains, locus YMR223W, strain ubp8, active compounds read low 1.01 | S. cerevisiae deletion strains, locus YMR231W, strain pep5, active compounds read low 0.998 | S. cerevisiae deletion strains, locus YMR307W, strain GAS1, active compounds read low 1.12 | S. cerevisiae deletion strains, locus YNL067W, strain RPL9B, active compounds read low 1.02 | S. cerevisiae deletion strains, locus YNL071W, strain lat1, active compounds read low 1 | S. cerevisiae deletion strains, locus YNL153C, strain GIM3, active compounds read low 1.03 | S. cerevisiae deletion strains, locus YNL183C, strain NPR1, active compounds read low 0.932 | S. cerevisiae deletion strains, locus YNL209W, strain ssb2, active compounds read low 1 | S. cerevisiae deletion strains, locus YNL233W, strain BNI4, active compounds read low 1.06 | S. cerevisiae deletion strains, locus YNL248C, strain rpa49, active compounds read low 0.99 | S. cerevisiae deletion strains, locus YNL250W, strain rad50, active compounds read low 0.987 | S. cerevisiae deletion strains, locus YNL271C, strain bni1, active compounds read low 1.01 | S. cerevisiae deletion strains, locus YNL298W, strain CLA4, active compounds read low 0.99 | S. cerevisiae deletion strains, locus YNL307C, strain MCK1, active compounds read low 0.992 | S. cerevisiae deletion strains, locus YNL322C, strain KRE1 (second series), active compounds read low 0.999 | S. cerevisiae deletion strains, locus YNR049C, strain mso1, active compounds read low 0.987 | S. cerevisiae deletion strains, locus YNR052C, strain pop2, active compounds read low 1.03 | S. cerevisiae deletion strains, locus YOL006C, strain TOP1, active compounds read low 1.14 | S. cerevisiae deletion strains, locus YOL012C, strain htz1 0.757 | S. cerevisiae deletion strains, locus YOL147C, strain pex11, active compounds read low 0.998 | S. cerevisiae deletion strains, locus YOR001W, strain rrp6, active compounds read low 1 | S. cerevisiae deletion strains, locus YOR061W, strain CKA2, active compounds read low 0.984 | S. cerevisiae deletion strains, locus YOR069W, strain VPS5, active compounds read low 1 | S. cerevisiae deletion strains, locus YOR070C, strain gyp1, active compounds read low 0.995 | S. cerevisiae deletion strains, locus YOR080W, strain dia2, active compounds read low 0.985 | S. cerevisiae deletion strains, locus YOR083W, strain WHI5, active compounds read low 0.996 | S. cerevisiae deletion strains, locus YOR106W, strain vam3, active compounds read low 1.01 | S. cerevisiae deletion strains, locus YOR136W, strain idh2, active compounds read low 1.01 | S. cerevisiae deletion strains, locus YOR144C, strain elg1, active compounds read low 0.991 | S. cerevisiae deletion strains, locus YOR184W, strain ser1, active compounds read low 0.982 | S. cerevisiae deletion strains, locus YOR231W, strain MKK1, active compounds read low 0.961 | S. cerevisiae deletion strains, locus YOR265W, strain rbl2, active compounds read low 0.989 | S. cerevisiae deletion strains, locus YOR270C, strain vph1, active compounds read low 0.994 | S. cerevisiae deletion strains, locus YOR290C, strain snf2, active compounds read low 0.989 | S. cerevisiae deletion strains, locus YOR316C, strain cot1, active compounds read low 0.984 | S. cerevisiae deletion strains, locus YPL051W, strain arl3, active compounds read low 1 | S. cerevisiae deletion strains, locus YPL055C, strain LGE1, active compounds read low 0.97 | S. cerevisiae deletion strains, locus YPL078C, strain atp4, active compounds read low 0.992 | S. cerevisiae deletion strains, locus YPL106C, strain sse1, active compounds read low 0.989 | S. cerevisiae deletion strains, locus YPL240C, strain hsp82, active compounds read low 0.989 | S. cerevisiae deletion strains, locus YPL241C, strain CIN2, active compounds read low 0.998 | S. cerevisiae deletion strains, locus YPL256C, strain CLN2, active compounds read low 0.968 | S. cerevisiae deletion strains, locus YPR119W, strain clb2, active compounds read low 0.997 | S. cerevisiae deletion strains, locus YPR141C, strain kar3, active compounds read low 0.976 | S. cerevisiae deletion strains, locus YPR163C, strain tif3, active compounds read low 1.01 | S. cerevisiae deletion strains, locus YPR167C, strain met16, active compounds read low 0.993 | S. cerevisiae deletion strains, strain wtn01, active compounds read low 0.997 | S. cerevisiae strains, strain wild type, active compounds read low 1.03
